Screen size: about 220,000 compounds; about 910 (0.41%) were called active. This excerpt belongs to a sample that is enriched for actives. Measured potencies and affinities stand elsewhere. A number with no mark means an inactive call.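 How the source made its calls: active means primary inhibition above the hit cutoff, then over 50% inhibition at one or more dose response concentrations (cut at about 23% in these data, passing the limit was not always enough); inconclusive means conflicting primary data, or primary hits not chosen for dose response; inactive means low primary inhibition, or under 50% at every dose.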

From PubChem BioAssay AID1445 (SRMLSC, 2008) come the findings set out here.

This assay deals with Aminopeptidase N (Plasmodium falciparum (isolate 3D7)) (UniProt O96935). Put plainly: P. falciparum M1AAP inhibitors, biochemical, fluorogenic H-Leu-NHMec substrate, 1536-well (AID 1445).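 Further: plate controls were DMSO full reaction for no effect and no enzyme background for full effect.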 The conditions noted are these: recombinant M1AAP, H-Leu-NHMec fluorogenic kinetic assay; at 30 µM, stronger effect = higher value unless noted.
Sequence of Aminopeptidase N (Plasmodium falciparum (isolate 3D7)) (O96935 whole entry, looked up): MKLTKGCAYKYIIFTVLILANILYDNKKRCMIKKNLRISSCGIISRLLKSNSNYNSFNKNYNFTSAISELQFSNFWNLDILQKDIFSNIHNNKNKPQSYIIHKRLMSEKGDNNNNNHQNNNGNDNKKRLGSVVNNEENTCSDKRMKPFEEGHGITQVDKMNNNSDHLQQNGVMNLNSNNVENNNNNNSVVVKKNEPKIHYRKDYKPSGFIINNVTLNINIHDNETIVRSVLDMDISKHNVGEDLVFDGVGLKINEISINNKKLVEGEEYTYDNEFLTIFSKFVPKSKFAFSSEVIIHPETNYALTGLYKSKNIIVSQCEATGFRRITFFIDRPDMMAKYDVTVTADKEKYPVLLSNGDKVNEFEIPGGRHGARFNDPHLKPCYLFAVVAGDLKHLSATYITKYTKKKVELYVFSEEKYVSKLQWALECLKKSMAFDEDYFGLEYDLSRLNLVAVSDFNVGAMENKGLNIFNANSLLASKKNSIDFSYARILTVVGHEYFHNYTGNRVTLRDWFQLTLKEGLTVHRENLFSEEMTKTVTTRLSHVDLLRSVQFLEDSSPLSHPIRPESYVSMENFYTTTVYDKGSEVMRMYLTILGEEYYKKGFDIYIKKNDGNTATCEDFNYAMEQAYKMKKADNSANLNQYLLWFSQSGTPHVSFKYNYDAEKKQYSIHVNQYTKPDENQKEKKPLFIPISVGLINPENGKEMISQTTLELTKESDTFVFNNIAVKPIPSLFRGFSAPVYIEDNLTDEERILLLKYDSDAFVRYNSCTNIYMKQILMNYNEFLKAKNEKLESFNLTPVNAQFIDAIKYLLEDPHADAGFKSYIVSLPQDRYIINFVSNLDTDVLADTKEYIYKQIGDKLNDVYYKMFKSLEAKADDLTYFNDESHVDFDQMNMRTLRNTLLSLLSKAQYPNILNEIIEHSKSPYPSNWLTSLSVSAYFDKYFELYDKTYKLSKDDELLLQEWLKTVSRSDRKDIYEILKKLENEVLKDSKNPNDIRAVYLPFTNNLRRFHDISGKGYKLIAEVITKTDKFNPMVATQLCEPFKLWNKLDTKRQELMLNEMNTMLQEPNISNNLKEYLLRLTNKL
Consider `CS(=O)(=O)N(Cc1ccc(C(=O)NC2CCCCC2O)cc1)c1ccccc1` (stereo not drawn), for which the inhibition was 4.69%.
For `O=C(NCc1ccc2c(c1)OCO2)C1CCCN(S(=O)(=O)c2cccc3nonc23)C1` (stereo not drawn), the inhibition was 27.8% (active).
For `C=CCn1c(COc2ccc(Cl)cc2)nnc1SCC(=O)N/N=C/c1cccc(O)c1` the value was 6.07%; for `CCS(=O)(=O)N1CCC(C(=O)NCc2ccc3c(c2)OCO3)CC1`, 21.3%.
Regarding `CCC(=O)N(C)CCc1cc2c(c(OC)c1/C=N/NC(=O)c1ccccc1O)OCO2`, the inhibition is -6.1%.
For the compound `COCCCNC(=O)c1cccc(OC)c1OC`, the inhibition is 3.12%.
Turning to `Cc1cc(C(C)(C)C)ccc1OCCN1CCCC1`, the inhibition is 8.65%.
With `CCN(CC)S(=O)(=O)c1ccc(C(=O)Nc2ccc3c(c2)OCCO3)cc1` the figure was 4.24%; with `CC1=CSC2=NC(=O)/C(=C/c3cccc(OC(=O)c4ccco4)c3)C(=N)N12`, 8.4%; with `O=C(C1CCCCN1S(=O)(=O)c1ccccc1[N+](=O)[O-])N1CCCC1` (stereo not drawn), -3.36%.
As for `CNC(=O)c1ccc(-c2ccccc2)s1`, the inhibition is 1.69%.
Consider `CC(=O)c1ccc(NC(=S)NC(NC(=O)c2ccco2)C(Cl)(Cl)Cl)cc1` (stereo not drawn), for which the inhibition was 11.3%.
With `O=C(O)COc1ccccc1C(Nc1ccccn1)c1cc(Cl)c2cccnc2c1O` (stereo not drawn), the inhibition was 23.1%.
As to `COc1ccc(NC(=O)CSc2nnc(Cc3cccn3C)n2-c2ccc(OC)cc2)cc1`, the inhibition is 5.21%.
Consider `N/C(=N\OC(=O)c1cnn(-c2ccccc2)c1C(F)(F)F)c1ccc(C(F)(F)F)cc1`, for which the inhibition was 13.2%.
For `O=C(NC(NC(=S)Nc1ccc(Cl)c(Cl)c1)C(Cl)(Cl)Cl)c1ccco1` (stereo not drawn) the value was 9.33%; for `COc1ccc(N)cc1C#N`, 2.91%; for `CCN(CC)C(=O)CSc1nc(O)c(Cc2ccccc2)c(=O)n1-c1ccc(C)cc1`, 4.4%.
Turning to `COc1ccccc1NC(=O)C1=C(C)NC(=O)NC1c1ccccc1F` (stereo not drawn), the inhibition is 5.11%.
As for `CCOc1ccccc1-n1c(SCC(=O)N(C(C)C)C(C)C)nnc1-c1cccnc1`, the inhibition is 5.81%.
For `COc1ccc(NS(=O)(=O)c2cccc(Cl)c2)cc1S(=O)(=O)N1CCCCC1`, the inhibition is 1.83%.
With `Cc1cc(NC(=O)CSCC(=O)N(c2ccc(F)cc2)C(C(=O)NC2CCCCC2)c2ccc(O)c(O)c2)no1` (stereo not drawn), the inhibition was 8.19%.
Take `N=c1sccn1CC(=O)Nc1ccc(S(=O)(=O)N2CCOCC2)cc1`: the inhibition was -2.17%.
As for `C[C@H](NC(=O)c1ccco1)C(=O)Nc1ccc(S(=O)(=O)N2CCCC2)cc1`, the inhibition was -6.98%.
With `CC(C)c1nc(CNC(=O)CCc2nnc(-c3ccsc3)o2)cs1`, the inhibition was -9.81%.
Turning to `Cc1[nH]c2ccc(OC(=O)N3CCOCC3)cc2c1C(=O)OC(C)C`, the inhibition was 8.46%.
In the case of `CN(C)C(=O)N1CCCC(C(=O)NCCc2ccccc2)C1` (stereo not drawn), the inhibition was 2.4%.
With `COCC1CCN(Cc2cn(-c3ccccc3F)nc2-c2cc(C)sc2C)CC1` the figure was 0.56%; with `CC(C)CC(C(=O)NCc1ccccn1)N1C(=O)c2ccccc2C1=O` (stereo not drawn), 13.1%.
On to `CC/C(=C\C1CCCCC1)C(NP(=O)(c1ccccc1)c1ccccc1)c1ccccc1` (stereo not drawn), for which the inhibition was 5.64%.
For `COc1ccc(/C=N/NC(=O)CSCC(=O)Nc2ccccc2)cc1`, the inhibition was 0.01%.
`CCOc1cc(/C=C2/NC(=O)N(Cc3ccccc3F)C2=O)ccc1O`: the inhibition is 9.55%.
As to `CCCCCCOc1ccc(C(=O)NCCCn2ccnc2)cc1`, the inhibition is -4.66%.
Take `Cc1ccc(Cn2c(O)c(N=O)c3ccccc32)cc1`: the inhibition was 4.37%.
Regarding `Cc1cc([N+](=O)[O-])ccc1NC(=S)NC(=O)Cc1ccccc1`, the inhibition is 23.7% (active).
As for `CC(=O)Nc1ccc(S(=O)(=O)Nc2nc3ccccc3nc2Nc2ccc(O)cc2)cc1`, the inhibition was 29.4%.
For `C=CCn1c(Cn2nnc3ccccc32)nnc1SCC(=O)N/N=C/c1cc(Br)cc(OC)c1O` the value was 46.2% (active); for `O=C(CSc1nnc(SCc2ccc(Cl)cc2)s1)N/N=C/c1ccccc1C(=O)O`, 2.73%.
With `COc1cc(/C=C2\SC(=N)N(c3ccc4c(c3)OCO4)C2=O)cc(OC)c1O`, the inhibition is 5.15%.
As to `O=C(CN1C(=O)S/C(=C\c2ccccc2)C1=O)NNC(=O)c1ccccc1O`, the inhibition was 6.38%.
In the case of `CN(C(=O)c1cnc2n(c1=O)CCS2)C1CCCCC1`, the inhibition was 7.72%.
Turning to `NS(=O)(=O)c1ccc(NC(=O)COC(=O)CCNC(=O)NC23CC4CC(CC(C4)C2)C3)cc1`, the inhibition is 2.67%.
Consider `CC(C)CCNC(=O)NC(=O)COC(=O)C1=COCCO1`, for which the inhibition is -7.85%.
Consider `CCN1CCCC1CNC(=O)C(=O)Nc1ccccc1` (stereo not drawn), for which the inhibition is 4.81%.
With `O=C(c1cnn(-c2ccccc2)c1-n1cccc1)N1CCN(C2CCCCC2)CC1` the figure was 2.13%.
Regarding `COc1ccccc1OCC(=O)N/N=C1\CCc2ccccc21`, the inhibition was -5.88%.
Regarding `Cc1c(N=Cc2ccncc2)c(=O)n(-c2ccccc2)n1C`, the inhibition was 1.24%.
In the case of `CCOC(=O)c1cc(-c2ccc(/C=N\n3cnnc3)o2)ccc1Cl`, the inhibition is 3.07%.
Turning to `O=C(COc1ccccc1[N+](=O)[O-])Nc1cccnc1`, the inhibition was 7.9%.
`CC(CCC(=O)O)C1CC[C@@]2(C)C3C(=O)CC4C(C)(C)C(O)CC[C@]4(C)C3C(=O)C[C@]12C` (stereo partly drawn): the inhibition is 3%.
In the case of `CC1=C(C#N)C(=O)NC(=O)/C1=C\c1ccc(-c2ccc(C)cc2[N+](=O)[O-])o1`, the inhibition is 20.8%.
For `Cc1[nH][nH]c(=O)c1C(c1ccc([N+](=O)[O-])cc1)c1c(C)[nH][nH]c1=O` the value was -16.2%; for `COc1cc(NS(=O)(=O)c2ccc(NC(=S)NC(=O)C(C)(C)C)cc2)nc(OC)n1`, 4.8%; for `CC1(C)Cc2c(sc(/N=C/N3CCCCC3)c2C#N)C(C)(C)N1`, 6.45%.
For `Cc1ccc(-c2csc3ncnc(SCC(=O)O)c23)cc1` the value was -4.79%; for `O=C(NCc1ccccc1Cl)c1ccc(CSc2nc3ccncc3[nH]2)cc1`, 1.57%; for `COc1cc(/C=C(\C#N)c2nc3ccccc3[nH]2)cc(OC)c1O`, 20.3%.
With `COc1ccccc1N(C)S(=O)(=O)c1ccc(C(=O)OCC(=O)NCc2ccco2)cc1`, the inhibition was -0.82%.
For `CCOC(=O)N1CCN(C(=O)COc2ccccc2Cl)CC1` the value was 4.17%.
As for `O=C(Nc1cc(S(=O)(=O)Nc2ccc(Cl)cc2)ccc1O)c1ccc(S(=O)(=O)N2CCCCCC2)cc1`, the inhibition is 0.01%.
In the case of `COCCn1c(-c2ccco2)nc2nc3ccccc3nc21`, the inhibition is 22.9%.
In the case of `CCc1cc(=O)oc2c(C)c(O)c(CN(C)C)cc12`, the inhibition is 9.74%.
As to `Cc1nc(-c2cccc(NS(=O)(=O)c3ccc4ccccc4c3)c2)cs1`, the inhibition is 11.2%.
On to `CCOC(=O)N(C)OC(=O)Nc1ccc(Cl)c(Cl)c1`, for which the inhibition was 24% (active).
As for `Cc1cc(C)cc(OCC(=O)N(Cc2cccs2)C2CCS(=O)(=O)C2)c1` (stereo not drawn), the inhibition is 2.35%.
Take `Cc1nc2c(C)cccn2c1/C(O)=C1\C(=O)C(=O)N(CCN(C)C)C1c1ccccc1` (stereo not drawn): the inhibition was -2.63%.
On to `Cc1ccc(CNC(=O)CSc2nc3ccsc3c(=O)n2Cc2ccc(C(=O)O)cc2)cc1`, for which the inhibition was 33.8%.
For `Cc1c(Cc2ccccc2)c(=O)oc2c(O)c(O)ccc12` the value was 17.1%.
For `O=C(NCc1ccccc1)c1cc(-c2cccs2)on1` the value was -3.95%; for `O=C(Nc1nc2nc(-c3ccccc3)cc(=O)n2[nH]1)c1ccccc1`, -0.35%.
As to `CC(C)CN(CCOc1cccc(N2C(=O)C3=C(CCCC3)C2=O)c1)CC(C)C`, the inhibition was 3.32%.
Consider `Cc1ncc(CO)c(/C=N/NC(=O)c2ccc(O)cc2)c1O`, for which the inhibition was 7.46%.
As to `COc1cc(/C=C2\SC(=S)N(N(C)c3ccccc3)C2=O)ccc1O`, the inhibition is 3.49%.
Turning to `CCOc1ccc(NC(=S)Nc2ccc(Br)cc2Cl)cc1`, the inhibition was 2.64%.
Regarding `Cc1cc(C)cc(NC(=O)C(OC(=O)c2cccs2)c2ccccc2)c1` (stereo not drawn), the inhibition is 3.45%.
Turning to `Cc1ccc(Oc2ccc(OCC(=O)NC(C)C(=O)O)cc2)cc1` (stereo not drawn), the inhibition is 12.1%.
Regarding `CCOC(=O)CNC(=O)Cc1ccc(OC)cc1`, the inhibition is -3.67%.
With `C=CCSc1nnc(NC(=O)c2ccc(Cl)nc2)s1` the figure was 2.22%; with `CCCS(=O)(=O)N1CCCC(C(=O)NCc2ccc3c(c2)OCO3)C1` (stereo not drawn), 4.51%; with `O=C(COc1ccccc1/C=C1/NC(=O)NC1=O)Nc1ccccc1`, 16.8%.
As to `CC(C)Cn1c2c(c(O)c(C(=O)Nc3ncccc3O)c1=O)CCCC2`, the inhibition is 16.5%.
With `COc1cc(/C=C2/C(=N)N3C(c4ccccc4)=CSC3=NC2=O)ccc1OCC(=O)O` the figure was 8.04%; with `CC(C)CSc1nc2ccccc2n1CC(N)=O`, -7.7%.
For the compound `COc1ccc(-c2nc(CSCC(=O)N3CCN(C)CC3)c(C)o2)cc1OC`, the inhibition is 1.38%.
`Fc1cccc(/C=N/Nc2ncnc3nc[nH]c23)c1`: the inhibition was 17.8%.
For `O=c1[nH]c2ccc(NS(=O)(=O)c3ccc(Cl)cc3)cc2[nH]1`, the inhibition is 7.26%.
With `COc1ccc(/C=C2\SC(=S)N(C(Cc3ccccc3)C(=O)O)C2=O)cc1` (stereo not drawn) the figure was 4.89%; with `Cc1nn(-c2ccccc2)c(C)c1NC(=O)Cc1cccs1`, 4.27%; with `N#Cc1sc2nc(-c3cccs3)cc(-c3ccccc3)c2c1N`, 13.3%.
Turning to `COc1ccc(N(C(=O)C(C)C)S(=O)(=O)c2ccc3c(c2)n(C)c(=O)n3C)cc1`, the inhibition is 4.01%.
For `COc1cccc(-c2nnc(SCc3cccnc3)o2)c1` the value was 1.1%; for `c1ccc(CCCCNCC2COc3ccccc3O2)cc1` (stereo not drawn), 0.11%; for `CC1CCCCN1S(=O)(=O)c1cnc(Cl)c(Br)c1` (stereo not drawn), -7.81%.

The inhibition is the change of the read-out against control, counted positive when it falls.
